Results: PubChem BioAssay (NCI)
The panel holds about 83,000 compounds, 20% with a hit somewhere; the sample as a whole holds those more often.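 For each line, cells grew in 96-well plates with the test compound present at a single concentration for 48 hours.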 Values without a mark were called inactive. Calls of active or inactive are those of the source. How the source made its calls: active means growth percent below 10; inactive means the rest.

Columns and labels:
Test in all cases: NCI-60 one-dose screen, 48 h (100 = growth as untreated, 0 = no growth, -100 = all killed)
BT-549 breast = details: 10 µM unless noted
MDA-MB-435 melanoma = details: 10 µM unless noted
SW-620 colon = details: 10 µM unless noted
MCF7 breast = details: 10 µM
HCT-116 colon = details: 10 µM unless noted
HCC-2998 colon = details: 10 µM unless noted
KM12 colon = details: 10 µM unless noted

| SMILES | growth (BT-549 breast) | growth (MDA-MB-435 melanoma) | growth (SW-620 colon) | growth (MCF7 breast) | growth (HCT-116 colon) | growth (HCC-2998 colon) | growth (KM12 colon) |
| --- | --- | --- | --- | --- | --- | --- | --- |
| O=C1/C=C/[C@@H](O)[C@@H]2C[C@@H](O)C[C@H]2/C=C/CCCCO1 | 45.3% | 23.5% | -33.7% (active) | -48% (active) | 0.136% (active) | 6.82% (active) | -51.1% (active) |
| C=C(C)CCC(C)N1CCC(N2CCC(C(=O)NCCc3ccccc3)CC2)CC1 (configuration not stated) | 64.5% | -18.5% (active) | 45.2% | 9.23% (active) | 17.6% | 131% | 24.8% |
| CC(C)CCNCC(O)Cn1c2ccccc2c2ccccc21 (configuration not stated) | 84.3% | 5.65% (active) | 12.5% | 8.76% (active) | 4% (active) | 12.1% | 15.7% |
| O=Cc1cc2ccccc2nc1Nc1nccs1 | 88.9% | 81.4% | 27.5% | 13.2% | 54.3% | 87.6% | 56.2% |
| S=C1NC2(c3ccccc3)CCC(=S)N2c2ccccc21 (configuration not stated) | 107% | 101% | 108% | 108% | 103% | 127% | 108% |
| CCN(CC)CCCNc1ccnc2cc3ccccc3cc12 | 94.2% | 87.3% | 83% | 81.7% | 60.1% | 78.7% | 80.8% |
| CN1C(=O)N(C)C2(c3ccccc3)n3c(s/c(=C\c4ccccc4)c3=O)=NNC12c1ccccc1 (configuration not stated) | 105% | 98.1% | 88.6% | 85.6% | 88.3% | 110% | 88.2% |
| CN1CCN(Cc2ccc(NC(=O)c3[nH]ncc3Nc3cc(OC4CCCC4)ncn3)cc2)CC1 | 12.5% | 41.5% | 15.8% | 10.7% | 4.66% (active) | 28.7% | 21.9% |
| CCCSC1=NC2C(N(CC)C(=O)N2CC)N1/N=C/C=C/c1ccccc1[N+](=O)[O-] (configuration not stated) | 30.7% | -30.1% (active) | 37.3% | 21.8% | 7.28% (active) | 15% | 14.9% |
| CCCN1CCN(c2ccc3nc(-c4ccc5nc(-c6cc(OC)ccc6OC)[nH]c5c4)[nH]c3c2)CC1 | 96.3% | 106% | -70.2% (active) | -63.3% (active) | -57.3% (active) | 113% | 32.3% |
| COc1cc(C(=O)NN=C2c3ccccc3-c3ccccc32)cc(OC)c1OC | 43.3% | -22.6% (active) | 19.5% | 11.9% | 20.4% | 77.9% | 29.3% |
| O=c1c2cc(F)ccc2sc2c(Nc3ccncc3)nc3ccccc3c12 | 81.5% | -62.1% (active) | -74.6% (active) | -77.9% (active) | -48.9% (active) | 75.9% | 1.24% (active) |
| COc1ccccc1C(=O)O/N=C(\N)Cc1cccc2ccccc12 | 99.4% | 105% | 97.3% | 78.9% | 81.5% | 89.4% | 87.9% |
| Nc1ccccc1-c1ccc(-c2ccc(Cl)cc2)c2c1[nH]c1ccccc12 | 85.4% | 91.2% | 78.2% | 68.7% | 52.8% | 86.1% | 66.6% |
| CCOC(=O)c1sc(-c2ccc(OS(=O)(=O)C[C@]34CCC(CC3=O)C4(C)C)c(C=O)c2)nc1C | -13.5% (active) | 7.61% (active) | 10.5% | 2% (active) | 5.89% (active) | 66.4% | 7.78% (active) |
| CCOC(=O)C1=CN(C)C=C(C(=O)OCC)C1c1cc(Br)c(OCC)c(OC)c1 | 84.9% | 15.6% | 48.6% | 14.7% | 43.9% | -16.5% (active) | 48.4% |
| CCCCN1CCN(c2ccc3nc(-c4ccc5nc(-c6ccc(OC)c(OC)c6)[nH]c5c4)[nH]c3c2)CC1 | -59% (active) | -64.5% (active) | -50.8% (active) | -67.2% (active) | -80.2% (active) | -70.2% (active) | -53.5% (active) |
| Cc1sc2ncn(CC(=O)Nc3ccc(S(N)(=O)=O)cc3)c(=O)c2c1C | 97.7% | 105% | 100% | 101% | 106% | 113% | 102% |
| O=C1c2ccc3c4c(ccc(c24)C(=O)N1CCCCO)C(=O)N(CCCCO)C3=O | 63.5% | 3.2% (active) | 10.6% | 28.2% | 28.4% | 97.2% | 95.3% |
| CCOC(=O)c1ccc(N=Cc2sc(=O)[nH]c2O)cc1 | 101% | 103% | 100% | 92% | 107% | 101% | 103% |
| CC1=C(C(=O)OCC2CCN(C(=O)OC(C)(C)C)CC2)[C@@H](c2cccc(C#N)c2)C2=C(CC(C)(C)CC2=O)N1 | 50.3% | 41.4% | 29.6% | 30.5% | 17.1% | 75.6% | 36% |
| COc1cc(NC(=O)CCSc2nc3ccccc3c(=O)n2CCc2ccccn2)cc(OC)c1OC | 73.4% | 101% | 101% | 62.4% | 85.5% | 97.5% | 99.8% |
| COc1cc(/C=C2\Oc3cc(OCCCN4CCCC4)ccc3C2=O)cc(OC)c1 | 78.3% | 78.9% | 5.52% (active) | 4.85% (active) | -67.3% (active) | 75.7% | 26.3% |
| Cc1ccc(Cn2c(N3CCC(C(=O)NCc4cccs4)CC3)nc3ccccc32)cc1 | 75% | 90% | 93.6% | 95.2% | 58.1% | 90.1% | 54.8% |
| COc1ccc(Cn2c(Br)c3c(c2Br)-c2nc(N)sc2CC3)cc1 | 51.4% | -40.6% (active) | 16% | 17.7% | 17.8% | 66.9% | 29.6% |
| Nc1ccc(-c2ccc(-c3ccccc3N)c3[nH]c4ccccc4c23)cc1 | 53.2% | -58.9% (active) | 29.5% | 19.6% | 22.6% | 42.1% | 23.6% |
